Imprint erasure = qHTS Assay for Compounds that Induce Erasure of Genomic Imprints; mouse ES Peg3-LacZ reporter, beta-gal luminescence, 40 h; Potency, µM (doses to about 60.7 µM), actives largely listed as activators; 0.02% of 110,000 active
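Each well holds 300 Peg3LacZ-Neo (maternal) female ES cells incubated 40 h at 37C, 5% CO2. LacZ is measured by BetaGlo luminescence, with AC50 and maximum efficacy derived from dose-response curves.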
p53ts 32C tox = qHTS Screen for Compounds that Selectively Target Cancer Cells with p53 Mutations: Cytotoxicity of p53ts Cells at the Permissive Temperature; H1299-p53A138V at 32C, ATP luminescence viability, 24 h; 0.93% of 130,000 active; AID 924, 2007; Potency, µM (doses to about 46.1 µM), most hits filed as cytotoxic; note: nearly all actives have a fitted effect of over 55% in size
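ATP-content luminescence (ATPlite) read-out after 24 h compound exposure at 32C in H1299-p53A138V cells (600/well). Tested up to 46 uM. Normalized to DMSO (0%) and 100 uM tamoxifen (100% killing); Hill-fit AC50.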
p53ts 39C tox = qHTS Screen for Compounds that Selectively Target Cancer Cells with p53 Mutations: Cytotoxicity of p53ts Cells at the Nonpermissive Temperature; H1299-p53A138V viability at 39C, ATP luminescence, 24 h; Potency, µM (top dose mostly 46.1 µM), actives largely listed as cytotoxic; 1.5% of 130,000 active; note: nearly all actives have a fitted effect of over 55% in size
IkB signaling = IkB Signaling; AID 445, 2006; 0.04% of 110,000 active; Potency, µM (series often up to 57.1 µM); ABC-DLBCL IkBa-CBG/CBR dual luciferase ratio, 4 h; response scale: scaled: untreated 0%, proteasome inhibitor 100%; active = well fitted curve in the direction sought with a large enough effect in the signal ratio, not every such curve was filed as active; inconclusive = small, poorly fitted or top-dose-only effect, or a change in a side signal; the % refers to the signal ratio;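 note: the direction sought is a rising ratio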
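In this assay, an IκBα–CBG68 fusion accumulates when IKK-driven degradation is blocked; native CBR normalizes for cell number. OCI-Ly3 cells were treated 4 h with compound and doxycycline, then green and red light read after Chroma-Glo addition.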
Numbers stand for hits; i = inactive; ? = inconclusive; nt = no result given; ! = a repeat was not active; [ ] = remark or other dose. The list is not random: actives were taken first. Their share in the collection is about 1.8%. Unless noted, calls come from the whole dose curve; as a rule, active = well fitted curve in the direction sought with a large enough effect; inconclusive = small, poorly fitted or top-dose-only effect, or another doubt; inactive = no such curve, though single readings can be large; an effect the other way counts as inactive or inconclusive.

SMILES | Imprint erasure | p53ts 32C tox | p53ts 39C tox | IkB signaling
CC1(C)Cc2nc3oc4c(N(CCO)Cc5ccccc5)ncnc4c3cc2CO1 | i | i | i | i
Cc1cc(S(=O)(=O)NC2CCCCC2)ccc1OCC(=O)NCc1ccccn1 | ? | i | i | i
CC(C)COc1ccc(-c2nnn(CC(=O)N3CCCC3)n2)cc1 | ? | i | i | i
O=C1CC(c2cccs2)CC2=C1C(c1ccccc1)n1ncnc1N2 (configuration not stated) | i | i | i | i
O=S(=O)(c1cccc(C(F)(F)F)c1)n1c(/C=C/c2ccccc2)nc2ccccc21 | i[10.9 µM] | 13µM | 13µM | i
COc1ccc(NC(=O)c2c(C)oc3ccc(O)c(CN4CCC(C)CC4)c23)cc1Cl | i[10.9 µM] | i | 32µM | ?
COc1ccc(C(=O)C(CN2CCOCC2)c2ccccc2)cc1F (configuration not stated) | i | ? | 20µM | ?
CC(C)(C)c1ccc(S(=O)(=O)N2CCN(CCC#N)CC2)cc1 | i | i | i | i
O=C(Nc1cccc(O)c1)c1noc2c1CCc1ccccc1-2 | i[10.9 µM] | 4µM | 2.5µM | ?
COC(=O)N1CCC2(CC1)CN(c1ccc(-c3ccccc3)cc1)C2 | nt | i | i | i[11.4 µM]
Cc1sc2c(c1C)c(=O)n(CCc1ccccc1)c(=O)n2Cc1ccc(F)cc1 | i[10.9 µM] | i | i | i
CC(C)(C)c1ccc(C(=O)Nc2nnc3n2CCS3)cc1 | i[10.9 µM] | ? | 13µM | ?
CCOC(=O)CCCNC(=O)CCNC(=O)c1ccc(OC)cc1 | i | i | i | i
COC(=O)COc1ccc2oc(-c3ccc(OC)cc3)cc(=O)c2c1 | i[10.9 µM] | i | i | i
Cc1ccc2nc(NC(=O)c3cc(=O)c4cc(C)c(C)cc4o3)sc2c1 | i[10.9 µM] | i | i | i
COc1cc(-c2ccc(N=Nc3ccc4c(S(=O)(=O)O)cc(S(=O)(=O)O)c(N)c4c3O)c(OC)c2)ccc1N=Nc1ccc2c(S(=O)(=O)O)cc(S(=O)(=O)O)c(N)c2c1O | i | ? | 10µM! | ?
CCOc1ccc(-c2nc(SCC(=O)Nc3ccc4c(c3)OCCO4)c(-c3ccc(F)cc3)[nH]2)cc1 | i[10.9 µM] | i | 16µM | ?
Cc1ccc(NC(=O)CSc2nnc3[nH]c(=O)cc(-c4ccccc4)n23)cc1Cl | i[10.9 µM] | ? | 1.6µM | ?
c1ccc(-c2cnc(-c3cccnc3)o2)cc1 | i | i | i | i
CCc1ccc(C2=CC(c3cccc(OC)c3OC)n3c(nc4ccccc43)N2)cc1 (configuration not stated) | i[10.9 µM] | 10µM | 16µM | ?
CCSc1ccccc1C(=O)Nc1cccnc1 | i | i | i | i
CCCCC(NS(=O)(=O)c1ccc(OC)cc1)C(=O)O (configuration not stated) | i | i | ? | i
Cc1cccc(CS(=O)(=O)c2ncc(Cl)c(C(=O)Nc3nc4ccc(F)cc4s3)n2)c1 | i[10.9 µM] | 16µM | 10µM | ?
Cc1oc2ccc(O)c(CN3CCCC3)c2c1C(=O)Nc1ccccc1 | i[10.9 µM] | i | i | i
COc1ccc(Nc2cc(C(=O)NCc3ccccc3)c3ccccc3n2)c(OC)c1 | i[10.9 µM] | ? | i | ?
SMILES | Imprint erasure | p53ts 32C tox | p53ts 39C tox | IkB signaling
COc1ccc(NS(=O)(=O)c2ccc3[nH]c4c(c3c2)CCCC4)cc1Cl | nt | i | nt | nt
CCOC(=O)c1ccc(NC(=O)C(CC)Sc2nncn3c2cc2oc(C)cc23)cc1 (configuration not stated) | i[10.9 µM] | i | i | ?
Nc1nc2ccc(N3CCOCC3)cc2s1 | i | 3.98µM | 3.98µM | i
CCOc1ccc(CN2C(=O)C(=O)c3cccc(C)c32)cc1OC | i[10.9 µM] | i | 13µM | i
COc1ccccc1C(=O)Oc1c(Sc2ccccc2)c(C)nn1-c1ccccc1 | i[10.9 µM] | 16µM | i | ?
CCCCC(=O)Oc1ccc2oc(-c3ccc(OC)cc3)cc(=O)c2c1 | i[10.9 µM] | ? | 6.31µM | ?
Cc1cc(N2CCN(C)CC2)nc2ccc(NC(=O)Nc3ccccc3Cl)cc12 | i[10.9 µM] | 10µM | 13µM | ?
COc1cc(Cl)c(C)cc1NC(=O)Cn1ncc2c1-c1cc(C)ccc1OC2 | i[10.9 µM] | i | 13µM | i
O=C(Oc1ccc(Cl)cc1)c1cc(-c2ccc3c(c2)OCCO3)on1 | i[10.9 µM] | i | ? | i
FC(F)(F)c1cc(-c2ccco2)nc(NCc2ccco2)n1 | i | i | i | i
CNc1ncnc2c1ncn2[C@@H]1O[C@H](CO)[C@H](O)[C@H]1O | i | nt | nt | nt
Cc1ccc(-n2c(SCc3ccccc3C)nc3[nH]ncc3c2=O)cc1C | i[10.9 µM] | i | 25.1µM | ?
Cc1ccc(C(O)c2nc3ccccc3n2C(C)C)cc1 (configuration not stated) | i | i | i | i
CCC(C)SCc1nc2ccccc2[nH]1 (configuration not stated) | i | i | i | i
CC(C)(C)c1ccc(C(=O)Nc2cnccn2)cc1 | i | 5µM | 5µM | i
Cc1cc(OCC(=O)O)c2cccc(C)c2n1 | i | i | i | i
CC(C)(C)c1ccc(C(=O)Nc2onc3c2CCCC3)cc1 | i[10.9 µM] | 13µM | 13µM | i
Cc1c(C(=O)Nc2cccc(C(F)(F)F)c2)oc2ccc3c(c12)C(=O)CC(C)(C)O3 | i[10.9 µM] | i | 16µM | i
COc1cccc(-c2nccc(NCc3ccccc3)n2)c1 | i | 20µM | 13µM | i[11.4 µM]
Cc1cccc(NS(=O)(=O)c2ccc3[nH]c4c(c3c2)CCCCCC4)c1 | i[10.9 µM] | i | ? | ?
COc1ccc(C(=O)Nc2ccc3oc(-c4cc(Cl)ccc4Cl)nc3c2)cc1Br | i[10.9 µM] | ? | 10µM | ?
CCCCCCCCCCCCC/C=C\[C@@H](O)[C@H](CO)NC(C)=O | i | i | 32µM | i
CCCn1c(=O)n(C)c(=O)c2c(SCc3cc(C(C)=O)ccc3OCC)nc(C3CC3)nc21 | i | i | i | i
Cc1ccc(S(=O)(=O)/C=C\C#N)cc1 | i | 12.6µM | 12.6µM | ?
C=C(C)Cn1c(SCC#N)nc2ccccc2c1=O | 1µM | i | i | i
SMILES | Imprint erasure | p53ts 32C tox | p53ts 39C tox | IkB signaling
Cn1nnnc1SCCNCc1ccccc1OCc1ccc(Cl)cc1Cl | i[10.9 µM] | i | ? | ?
CCOc1ccccc1NS(=O)(=O)c1ccc2oc(=O)c3ncn(C)c3c2c1 | i[10.9 µM] | ? | 20µM | i
CCCCOc1cccc(C(=O)Nc2cccc(-c3nc4ncccc4o3)c2C)c1 | i[10.9 µM] | i | i | ?
Cc1ccc(C(=O)Cn2c3c(sc2=N)CCCC3)cc1 | i | 2µM | 1.6µM | i
COc1cccc(NC(=O)N(Cc2cn(C)c3ccccc23)C2CCCCC2)c1 | i[10.9 µM] | i | ? | ?
c1ccc(-c2ccc(N3CCCC4(CCNCC4)C3)cc2)cc1 | nt | 20µM | 12.6µM | i[11.4 µM]
COc1ccccc1CNC(=O)c1ccc(CN2CC(=O)N3CCCCC3C2=O)cc1 (configuration not stated) | nt | i | nt | nt
COc1cc2c(cc1OC)C(=O)N(C)CC2 | i | i | i | i[11.4 µM]
Cc1cccc(NC(=O)c2cc3ccccc3o2)c1 | i | 12.6µM | 10µM | ?
CCc1ccccc1NS(=O)(=O)c1ccc2oc(=O)c3ncn(C)c3c2c1 | i[10.9 µM] | i | i | i
Cn1c(NC(=O)c2cc(-c3ccc4c(c3)OCO4)nc3ccccc23)cc(=O)n(C)c1=O | i | 16µM | 13µM | i
Cc1cc2nc(-c3cccc(NC(=O)C(C)C)c3C)oc2cc1C | i[10.9 µM] | ? | 0.13µM | i
Cc1ccc(CCNC(=O)CN2C(=O)COc3ccc(S(=O)(=O)N4CCCC4)cc32)cc1 | i[10.9 µM] | i | i | ?

Screening data deposited in PubChem BioAssay by National Center for Advancing Translational Sciences (NCATS).
